The values below come from PubChem BioAssay (NCATS).

Values joined by “and” are separate entries in the source; they are usually repeats but may differ in a detail not shown here. Equal entries are not always repeated. Results filed as inconclusive are left out. A number with no mark means an inactive call. Active and inactive are the calls of the source. Calls follow the shape of the dose curve; as a rule, active = well fitted cell-killing curve with a large enough effect; inconclusive = small, poorly fitted or top-dose-only effect, or effect the other way; inactive = no such curve, though single readings can be large or run the other way.
Potency is read from the fitted curve at half-maximal effect.

The test can be described thus: Viability qHTS for spleen associated tyrosine kinase inhibitor (SYKi) drug resistant MV4-11 cells (AID 1963824). Also: nearly all actives have a fitted effect of over 35% in size. As to conditions: SYKi-resistant MV4-11 viability, CellTiter-Glo, 72 h; series mostly up to 45 µM; viability, % of control: at the top concentration. The procedure, abridged:
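CellTiter-Glo luminescence, read 10 min after reagent addition, reports viability after a 72 hr compound exposure. Cells are an MV4-11 line made resistant to SYK inhibition, seeded at 500 per well onto compound-containing plates.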
On the technique in general: In qHTS, concentration-response curves come from the screen itself.
Consider `CN(C)CC1CCn2cc(c3ccccc32)C2=C(C(=O)NC2=O)c2cn(c3ccccc23)CCO1` (stereo not given), for which the Potency was 0.411 µM (active).

On to `CN(C)c1nc2c(Br)c(Br)c(Br)c(Br)c2[nH]1`, for which the Potency was 8.2 µM (active). Same read-out and setting: under `COc1c(C(C)C)c(O)c(O)c2c1C(OC)[C@H]1OC(=O)[C@@]23CCCC(C)(C)[C@H]13` (stereo not given in full) stands 14.3 µM (active). `CC(CO)C1CCC2(C)CC3C(CO)CC(O)C3C(C)(O)C/C=C/12` (stereo not given): the “viability, % of control” value is 93.9%. Regarding `Nc1nc2c(c(=O)[nH]1)N1CN(c3ccc(C(=O)N[C@@H](CCC(=O)O)C(=O)O)cc3)CC1CN2` (stereo not given in full), the Potency is 0.833 µM (active). Same read-out and setting: with `COc1cc2c(cc1OC)CC(=O)N(CCCNC[C@H]1Cc3cc(OC)c(OC)cc31)CC2` the figure was 16.4 µM (active); with `CC(C)c1cc(-c2ccc(F)c3ccccc23)nc(N)n1`, 5.17 µM (active). For the compound `CC(C)C1(O)C=C2C(=O)CC3C(C)(C(=O)O)CCCC3(C)C2CC1` (stereo not given), the “viability, % of control” value is 111%. The same measure, in the same setting: with `CC(C)=CCC[C@@](C)(O)[C@H]1CC[C@]2(C)[C@@H]1[C@H](O)CC1[C@@]3(C)CC[C@H](O[C@@H]4O[C@H](CO)[C@@H](O)[C@H](O)[C@H]4O[C@@H]4O[C@H](CO)[C@@H](O)[C@H](O)[C@H]4O)C(C)(C)[C@@H]3CC[C@]12C` (stereo not given in full) the figure was 87.5% [at 17.3 µM]. For `COc1cc2nc(N3CCC(N4CCCCC4)CC3)nc(NC3CCCCCC3)c2cc1OC`, the Potency is 1.03 µM (active). On the same count and under the same terms, under `Cc1cc(Nc2nc(NC(C)c3ccc(F)cc3)c(C#N)cc2F)n[nH]1` (stereo not given) stands 0.461 µM (active); under `O=C(/C=C/c1cccnc1)c1ccncc1`, 6.51 µM (active). As for `C/C=C(\C)C(=O)O[C@H]1[C@@H](O[C@]2(COC(=O)CC(C)C)O[C@H](COC(=O)C(C)CC)[C@@H](OC(C)=O)[C@@H]2O)O[C@H](COC(C)=O)[C@@H](O)[C@@H]1O` (stereo not given in full), the “viability, % of control” value is 94.5% [at 17.3 µM]. As for `COc1c2c(c(C)c3c1C(=O)OC3)OC1(C)CC(O)C(C(C)(C)O)C(C)(CCC(=O)O)C1C2` (stereo not given), the Potency is 3.17 µM (active). As for `Cc1cc(F)ccc1[C@H]1C[C@@H](N2CCN3C(=O)CC[C@H]3C2)CCN1C(=O)N(C)[C@H](C)c1cc(C(F)(F)F)cc(C(F)(F)F)c1`, the Potency was 5.17 µM (active). For `CC(C)(O)c1ccc2c(c1)ncn2-c1cccc(-c2ccccc2C#N)c1`, the Potency is 18.4 µM (active).

Turning to `CC(=O)O[C@H]1C[C@@]2(C)[C@@H](CC[C@H]3[C@@]4(C)C=CC(=O)[C@@H](C)[C@@H]4[C@H](OC(C)=O)C(=O)[C@@]32C)/C1=C(\CCC=C(C)C)C(=O)O`, the “viability, % of control” value is 104% [at 17.3 µM].

As for `CN[C@@H]1[C@@H](O)[C@@H](O[C@@H]2[C@@H](O)[C@H](O[C@H]3O[C@@H]([C@@H](C)NC)CC[C@H]3N)[C@@H](N)C[C@H]2N)OC[C@]1(C)O`, the “viability, % of control” value was 105%.

For the compound `C=C(C(=O)O)C1CCC2(C)CCCC(C)(O)C2C1` (stereo not given), the “viability, % of control” value was 79.2%. As for `CNC(=O)c1ccc(-c2cnc3cnc(C(=O)N(C)c4ccc(Cl)cc4)cn23)cc1`, the Potency is 18.4 µM (active). Same read-out and setting: under `COc1cc2ncnc(Nc3cccc(O)c3)c2cc1OC` stands 0.651 µM (active).

Consider `C/C(=C/CO)CC[C@@H]1[C@@]2(C)CCC[C@](C)(C(=O)O)C2CC[C@@]1(C)O` (stereo not given in full), for which the “viability, % of control” value was 94.7%. In the case of `COc1ccc(C[C@H](N)C(=O)N[C@H]2[C@@H](O)[C@H](n3cnc4c(N(C)C)ncnc43)O[C@@H]2CO)cc1`, the Potency was 0.184 µM (active). As to `CSCC1OC(n2cnc3c(N)ncnc32)C(O)C1O` (stereo not given), the “viability, % of control” value was 76.5%. Same read-out and setting: with `Cc1cc(Cn2cnc3c2CC(C(=O)O)N(C(=O)C(c2ccccc2)c2ccccc2)C3)ccc1N(C)C` (stereo not given) the figure was 95.7%. For the compound `Cn1nc(C(C)(C)C)cc1C(=O)N[C@@H](Cc1cccc(Cl)c1)C(=O)NCC#N`, the Potency was 13 µM (active). For `COCC1OC(n2cnc3c(=O)[nH]cnc32)C(O)C1O` (stereo not given), the “viability, % of control” value was 103%. For the compound `Cc1cc(-c2nc(C(=O)Nc3cn(C4CCOCC4)nc3C(N)=O)co2)ccn1`, the Potency is 0.146 µM (active).

Turning to `COC1CC(O[C@H]2CC[C@@]3(C)C(=CC[C@]4(O)C3[C@H](O)[C@@H](O)[C@]3(C)[C@@H]([C@H](C)O)CC[C@@]34O)C2)OC(C)C1OC1CC(OC)C(OC2CC(OC)C(OC3OC(C)C(OC4OC(CO)C(O)C(O)C4O)C(OC)C3O)C(C)O2)C(C)O1` (stereo not given in full), the viability, % of control is 76.2% [at 9.25 µM]. The same measure, in the same setting: with `C=CC(C)(C)C12CC3C(=O)NC(Cc4cnc[nH]4)C(=O)N3C1Nc1ccccc12` (stereo not given) the figure was 83%; with `CC1CCC23COC(=O)C2=CC(O)CC3C1(C)CCC1=CC(=O)OC1O` (stereo not given), 77.6%.

As to `CN1C[C@@H]2c3ccccc3Oc3ccc(Cl)cc3[C@H]2C1`, the Potency was 18.6 µM (active). As to `Cc1ccc(NS(=O)(=O)c2cc3c(cc2N[C@@H](C)CO)NC(=O)CC3)cc1C`, the Potency was 20.6 µM (active).

`N=C1N=C(N)c2cc3ccccc3cc21`: the Potency is 38.6 µM (active). As to `CC1CC(O)C2(C)C(C(=O)O)=CCCC2C1(C)CCc1ccoc1` (stereo not given), the “viability, % of control” value is 66.8%. With `O=C(Nc1ccc(S(=O)(=O)Nc2nccs2)cc1)c1cc(-c2ccccc2)nc2ccccc12`, the Potency is 16.4 µM (active). Regarding `Cc1ccc(NC(=O)C(C)C)cc1C1CCN(Cc2ccc(Oc3ccc(F)c(F)c3)cc2)CC1`, the Potency is 4.61 µM (active). Same read-out and setting: under `CCOc1ccc(S(=O)(=O)N2CCCCCC2)c2ccccc12` stands 20.6 µM (active). Same read-out and setting: under `C=CCN1C[C@H](C(=O)N(CCCN(C)C)C(=O)NCC)CC2c3cccc4[nH]cc(c34)C[C@H]21` (stereo not given in full) stands 16.6 µM (active); under `Cc1cnc(-c2ccccc2C(C)C)nc1NCc1ccc(-n2ccnn2)cc1`, 16.4 µM (active) and 14.8 µM (active).
